Several values for one entry are separate records, joined by “and”; a condition that tells them apart may be missing. Identical values can stand only once. Inconclusive results are not listed. Activity calls are given as the source filed them. Unless noted, calls follow the shape of the dose curve; as a rule, active = well fitted curve in the direction sought with a large enough effect; inconclusive = small, poorly fitted or top-dose-only effect, or another doubt; inactive = no such curve, though single readings can be large; an effect the other way counts as inactive or inconclusive.
Columns and labels:
[1] = Cellular Toxicity (caspase-3) Jurkat (AID 655); conditions: Jurkat caspase-3 activation, luminescence; caspase-3 activation: at 92.2 µM (top of the series), DMSO = 0%, tamoxifen = 100%;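 also: cells exposed to compound for 16 h at 37 °C before reading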; also: potency is read from the fitted curve at half-maximal effect
In short: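 qHTS in human Jurkat T-cell leukemia line: 16 hr compound treatment at 37 °C, caspase-3/7 activity measured by Caspase-Glo luminescence. AC50 derived from Hill equation.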

[2] = Cellular Toxicity (caspase-3) N2a (AID 665);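 also: compound exposure lasted 16 h at 37 °C before readout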
In short: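 Caspase-3/7 activation, measured as increased luminescence from aminoluciferin release, is quantified in mouse N2a cells exposed to compounds for 16 h. Values are normalized to DMSO and 10 uM staurosporine, with AC50 derived by Hill modelling.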

[3] = Cellular Toxicity (caspase-3) Renal Proximal Tubule (AID 667);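 also: cells exposed to compound for 16 hours at 37 °C before detection; 0% = DMSO basal and 100% = 10 µM staurosporine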
In short: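 Caspase-Glo 3/7 read-out, rat primary kidney proximal tubule cells. Compound exposure 16 h, 37 °C; detection after 1 h at RT. Activity scaled to DMSO and 10 uM staurosporine.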

[4] = target: Cytochrome P450 3A4 (Homo sapiens) (UniProt P08684); experiment: qHTS Assay for Inhibitors and Substrates of Cytochrome P450 3A4 (AID 884); also: nearly all actives have a fitted effect of over 50% in size; also: potency is read from the fitted curve at half-maximal effect
Sequence of Cytochrome P450 3A4 (Homo sapiens) (P08684 whole entry, looked up): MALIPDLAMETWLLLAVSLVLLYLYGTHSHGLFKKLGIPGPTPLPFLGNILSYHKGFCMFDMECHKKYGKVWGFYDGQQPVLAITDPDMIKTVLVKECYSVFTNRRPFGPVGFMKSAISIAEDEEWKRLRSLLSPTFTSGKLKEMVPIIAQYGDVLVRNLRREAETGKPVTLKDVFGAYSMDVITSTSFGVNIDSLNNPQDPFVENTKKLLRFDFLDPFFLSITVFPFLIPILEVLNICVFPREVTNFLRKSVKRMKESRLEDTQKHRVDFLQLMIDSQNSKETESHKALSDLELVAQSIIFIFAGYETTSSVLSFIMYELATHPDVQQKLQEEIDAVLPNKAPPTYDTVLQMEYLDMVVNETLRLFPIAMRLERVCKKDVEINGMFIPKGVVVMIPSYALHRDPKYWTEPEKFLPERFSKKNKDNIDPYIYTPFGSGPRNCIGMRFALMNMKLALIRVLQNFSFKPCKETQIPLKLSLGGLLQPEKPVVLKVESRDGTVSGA
In short: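 Luminescent readout of luciferin produced by CYP3A4 (20 nM) dealkylation of Luciferin-PPXE, 25 uM (its KM). NADPH-driven reaction ran 60 min at RT after 10 min compound preincubation; data scaled to 57 uM ketoconazole as 100% inhibition.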

[5] = MultiTox-Fluor Cytotoxicity Assay - LYMP1-001 - Live Cells (AID 947);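 also: 0% = DMSO only and full inhibition = tetraoctylammonium bromide control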
[6] = Cell Viability - LYMP1-003 - Assay at 40 hr (AID 964); also: nearly all actives have a fitted effect of over 60% in size; also: potency is read from the fitted curve at half-maximal effect
In short: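 Luminescent ATP signal (CellTiter-Glo) served as the viability read-out after 40 hr compound treatment of human lymphoblastoid LYMP1-003 cells at 37 C. Decreases in ATP were fitted with the Hill equation to give AC50.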

[7] = Cell Viability - LYMP2-004 (AID 966);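 also: cells exposed to compound for 24 h; nearly all actives have a fitted effect of over 65% in size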; also: potency is read from the fitted curve at half-maximal effect
In short: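 qHTS cytotoxicity: human lymphoblastoid line, 24 hr compound treatment, 37 C, complete medium. Viability read as cellular ATP via luciferase luminescence; tetraoctylammonium bromide served as positive control.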

[8] = Cell Viability - LYMP2-017 (AID 972);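 also: cells exposed to compound for 24 hours at 37 °C; nearly all actives have a fitted effect of over 55% in size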; also: potency is read from the fitted curve at half-maximal effect
In short: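 Cytotoxicity is scored as a concentration-dependent drop in cellular ATP in a human lymphoblastoid line after 24 hr treatment at 37 C. Values are AC50s from Hill-equation modelling.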

[9] = Cell Viability - LYMP2-019 (AID 973);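 also: cells exposed to compound for 24 h at 37 °C; nearly all actives have a fitted effect of over 55% in size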; also: potency is read from the fitted curve at half-maximal effect
In short: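 Cytotoxicity is scored as a concentration-dependent drop in cellular ATP after cells (2500/well) receive compound for 24 hr at 37 C. Tetraoctylammonium bromide serves as positive control.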

[10] = Cell Viability - LYMP2-007 (AID 979);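 also: cells exposed to compound for 24 h before reading; nearly all actives have a fitted effect of over 60% in size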; also: potency is read from the fitted curve at half-maximal effect
In short: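 Cells are seeded at 2500 per well and rested 5 hr. Compounds are then added over a concentration series for 24 hr at 37 C. CellTiter-Glo is added for 30 min at room temperature before luminescence reading.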

[11] = Cell Viability - LYMP2-008 (AID 980); also: nearly all actives have a fitted effect of over 60% in size; also: potency is read from the fitted curve at half-maximal effect
In short: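 Cells seeded at 2500/well and rested 5 hr at 37 C; compounds added over a concentration range and incubated 24 hr at 37 C; CellTiter-Glo added, 30 min at room temperature; luminescence read and AC50 fitted with Hill model.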

[12] = Cell Viability - LYMP2-012 (AID 982);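 also: cellular ATP by luciferase luminescence where a drop means cytotoxicity; cells exposed to compound for one day before reading; nearly all actives have a fitted effect of over 55% in size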; also: potency is read from the fitted curve at half-maximal effect
[13] = Cell Viability - LYMP2-014 (AID 983);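 also: cells exposed to compound for 24 h at 37 °C; nearly all actives have a fitted effect of over 50% in size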; also: potency is read from the fitted curve at half-maximal effect
In short: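 Cells are plated at 2500/well and left 5 hr at 37 C. Compounds are added across a concentration range and incubated 24 hr at 37 C in complete medium. CellTiter-Glo is added, and luminescence is read after 30 min at room temperature.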

[14] = Cell Viability - LYMP2-018 (AID 985);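 also: compound exposure lasted 24 hr at 37 °C; nearly all actives have a fitted effect of over 50% in size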; also: potency is read from the fitted curve at half-maximal effect
In short: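 Seed 2500 lymphoblastoid cells per well, incubate 5 hr at 37 C, add compound and incubate 24 hr at 37 C, add CellTiter-Glo, wait 30 min at room temperature, then read luminescence.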

[15] = Cell Viability - LYMP1-002 - Assay at 40 hr (AID 994);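 also: 0% = DMSO only and full inhibition = 92 µM tetraoctylammonium bromide; nearly all actives have a fitted effect of over 60% in size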
In short: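 Cells are plated at 2500 per well and rested 5 hr at 37 C. Compounds are added and incubated 40 hr at 37 C. CellTiter-Glo reagent is added for 30 min at room temperature before luminescence is read.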

[16] = qHTS assay for small molecule antagonists of retinoid X receptor alpha signaling (AID 588546); conditions: HEK293T RXRa-UAS-bla, beta-lactamase ratio, antagonist mode; measured here: W530 green channel, cytotoxicity proxy;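 also: cells stimulated with 9-cis-retinoic acid as agonist; % is scaled to controls: 0 for no effect and ±100 for the full control effect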
In short: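 Beta-lactamase reporter inhibition, read as CCF4 fluorescence ratio (ex 405, em 460/530 nm) after 2 h at RT. HEK293T UAS-bla cells, 2500/well, were stimulated with 9-cis-RA at 500 or 100 nM final alongside test compound for 18 h at 37 C.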

[17] = target: Tumor necrosis factor (Homo sapiens) (UniProt P01375); experiment: qHTS assay to identify small molecules that stimulate Tumor Necrosis Factor-alpha (TNF-alpha) secretion (AID 651757; active = well fitted curve in the direction sought with a large enough effect in the signal ratio; the % refers to the signal ratio; also: 0% is about no effect)
Sequence of Tumor necrosis factor (Homo sapiens) (P01375 whole entry, looked up): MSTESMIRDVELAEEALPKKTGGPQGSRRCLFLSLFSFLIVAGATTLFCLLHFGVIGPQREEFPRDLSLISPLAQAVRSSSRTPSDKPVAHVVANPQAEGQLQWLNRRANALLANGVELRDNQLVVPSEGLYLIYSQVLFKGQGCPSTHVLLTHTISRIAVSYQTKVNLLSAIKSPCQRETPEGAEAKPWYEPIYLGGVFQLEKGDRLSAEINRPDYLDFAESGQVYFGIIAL
In short: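 Human monocytic THP-1 cells are plated, treated with compound and held at 37 C for 17 hrs. Labeled anti-TNF-alpha antibody mixture is then added; after 3 hr at room temperature, TR-FRET signal reports secreted TNF-alpha.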

[18] = target: Voltage-gated inwardly rectifying potassium channel KCNH2 (Homo sapiens) (UniProt Q12809); experiment: qHTS Assay for Small Molecule Inhibitors of the Human hERG Channel Activity (AID 588834);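 also: lower thallium flux fluorescence means stronger hERG block; nearly all actives have a fitted effect of over 50% in size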; also: potency is read from the fitted curve at half-maximal effect
Sequence of Voltage-gated inwardly rectifying potassium channel KCNH2 (Homo sapiens) (Q12809 whole entry, looked up): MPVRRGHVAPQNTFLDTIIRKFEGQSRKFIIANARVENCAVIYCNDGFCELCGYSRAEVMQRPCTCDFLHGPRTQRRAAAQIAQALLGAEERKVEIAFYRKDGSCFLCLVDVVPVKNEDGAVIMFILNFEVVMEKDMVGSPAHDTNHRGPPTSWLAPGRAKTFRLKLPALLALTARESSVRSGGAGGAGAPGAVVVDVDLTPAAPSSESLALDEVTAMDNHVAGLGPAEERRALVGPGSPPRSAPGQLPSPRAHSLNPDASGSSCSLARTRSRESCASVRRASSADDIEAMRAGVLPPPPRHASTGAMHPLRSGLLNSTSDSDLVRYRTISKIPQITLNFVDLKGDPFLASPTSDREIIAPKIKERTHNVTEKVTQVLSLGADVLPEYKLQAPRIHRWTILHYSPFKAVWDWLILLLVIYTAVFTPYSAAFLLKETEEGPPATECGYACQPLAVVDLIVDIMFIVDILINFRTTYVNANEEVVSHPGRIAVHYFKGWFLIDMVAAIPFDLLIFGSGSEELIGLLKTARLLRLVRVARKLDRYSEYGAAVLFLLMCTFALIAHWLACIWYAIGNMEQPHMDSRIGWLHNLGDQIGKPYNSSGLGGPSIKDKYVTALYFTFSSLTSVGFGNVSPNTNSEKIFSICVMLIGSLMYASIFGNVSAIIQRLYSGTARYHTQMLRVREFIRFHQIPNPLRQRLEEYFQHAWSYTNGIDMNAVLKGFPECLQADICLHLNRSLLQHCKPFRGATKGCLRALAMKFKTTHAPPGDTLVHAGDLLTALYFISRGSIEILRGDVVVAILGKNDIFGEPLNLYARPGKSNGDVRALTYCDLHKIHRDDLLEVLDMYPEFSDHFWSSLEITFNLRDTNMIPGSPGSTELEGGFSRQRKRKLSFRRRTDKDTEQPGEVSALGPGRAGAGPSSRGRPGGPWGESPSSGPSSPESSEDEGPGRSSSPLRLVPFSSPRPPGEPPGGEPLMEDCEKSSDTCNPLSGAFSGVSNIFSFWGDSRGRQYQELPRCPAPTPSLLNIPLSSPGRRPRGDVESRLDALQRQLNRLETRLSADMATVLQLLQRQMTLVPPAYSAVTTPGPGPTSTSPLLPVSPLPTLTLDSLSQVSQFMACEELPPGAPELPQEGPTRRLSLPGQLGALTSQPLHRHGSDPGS
In short: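 Homogeneous FluxOR thallium flux assay using hERG-expressing U2OS cells (BacMam). Compound treatment about 10 minutes preceded stimulation; reduced fluorescence taken as channel block.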

[19] = qHTS assay for cell viability of the p53RE-bla HCT-116 cell line (AID 743292); also: % is scaled to controls: 0 for no effect and ±100 for the full control effect; nearly all actives have a fitted effect of over 55% in size
In short: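 Viability of compound-treated p53RE-bla HCT-116 cells is taken from ATP-dependent luciferase luminescence. Treatment lasts 16 h at 37 C after a 5 h settling period; detection follows 30 min at room temperature.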

[20] = target: Mitogen-activated protein kinase 10 (Mus musculus) (UniProt Q61831); experiment: JNK3 AlphaScreen Assay (AID 530; active = well fitted curve in either direction with a large enough effect, not every such curve was filed as active;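 also: kinase came from lysate of stimulated human HepG2 cells; signal reports phosphorylation of biotinylated GST-cJun 1-79 at Ser73 with 10 µM ATP; % is scaled to controls: 0 for no effect and ±100 for the full control effect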)
In short: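 qHTS titrations with 15 min compound pre-incubation before adding ATP (10 uM final). Read-out: AlphaScreen of Ser73-phosphorylated biotin-GST-cJun using HepG2 lysate JNK3 activated by IL-1β and TNFα.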

Cc1cc(C)cc(OP(=O)(Oc2cc(C)cc(C)c2)Oc2cc(C)cc(C)c2)c1
active: Potency [4] 2.51 µM
inactive: caspase-3 activation [1] 0.111% | outcome [2] | outcome [3] | outcome [5] | Potency [6] | Potency [7] | Potency [8] | Potency [9] | Potency [10] | Potency [11] | Potency [12] | Potency [13] | Potency [14] | Potency [15] | outcome [17]
17.8%: max response [16]

CN1CSC(=S)N(C)C1
5.73%: max response [16]
inactive: outcome [2] | outcome [3] | Potency [4] | Potency [18] | outcome [17]
active: Potency [6] 39.8 µM | Potency [7] 31.6 µM | Potency [8] 25.1 µM | Potency [9] 31.6 µM | Potency [10] 31.6 µM | Potency [11] 39.8 µM | Potency [12] 25.1 µM | Potency [13] 15.8 µM | Potency [14] 12.6 µM

ClCc1ccccn1
3.04% and -6.39%: max response [16]
inactive: caspase-3 activation [1] 1.38% | outcome [2] | outcome [3] | Potency [4] | outcome [5] | Potency [6] | Potency [7] | Potency [8] | Potency [9] | Potency [10] | Potency [11] | Potency [12] | Potency [13] | Potency [14] | Potency [15] | Potency [18] | outcome [17] | Potency [19]

CC(C)(OOC(C)(C)c1ccccc1)c1ccccc1
active: Potency [18] 15.8 µM
-11%: max response [16]
inactive: caspase-3 activation [1] -0.0747% | outcome [2] | outcome [3] | Potency [4] | Potency [6] | Potency [7] | Potency [8] | Potency [9] | Potency [10] | Potency [11] | Potency [12] | Potency [13] | Potency [14] | Potency [15] | outcome [17] | Potency [19]

Nc1cccc2ccccc12
active: Potency [1] 25.1 µM | Potency [10] 39.8 µM | Potency [11] 39.8 µM
-8.8%: max response [16]
inactive: Potency [20] | outcome [2] | outcome [3] | outcome [5] | Potency [6] | Potency [7] | Potency [12] | Potency [13] | Potency [14] | Potency [15] | Potency [18] | outcome [17] | Potency [19]

CCN(N=O)C(N)=O
-10.6%: max response [16]
inactive: Potency [20] | caspase-3 activation [1] 0.577% | outcome [2] | outcome [3] | Potency [4] | outcome [5] | Potency [6] | Potency [7] | Potency [8] | Potency [9] | Potency [10] | Potency [11] | Potency [12] | Potency [13] | Potency [14] | Potency [15] | Potency [18] | outcome [17]

COc1cc(-c2ccc(N)c(OC)c2)ccc1N
active: Potency [4] 12.6 µM
inactive: caspase-3 activation [1] -0.124% | outcome [2] | outcome [3] | outcome [5] | Potency [6] | Potency [7] | Potency [8] | Potency [9] | Potency [10] | Potency [11] | Potency [12] | Potency [13] | Potency [14] | Potency [15] | Potency [18] | Potency [19]
0.0176% and -5.1%: max response [16]

COP(=S)(OC)SCn1nnc2ccccc2c1=O
inactive: Potency [20] | caspase-3 activation [1] -1.97% | outcome [2] | outcome [5] | Potency [6] | Potency [8] | Potency [9] | Potency [10] | Potency [11] | Potency [12] | Potency [13] | Potency [14] | Potency [15] | Potency [18] | outcome [17] | Potency [19]
active: Potency [4] 7.94 µM
